ADAM17 inh = ADAM17 inhibition, QFRET primary screen; recombinant ADAM17, EDANS/DABCYL FRET peptide cleavage; inhibition, % at 6.95 µM; 370,000 tested, 0.83% active; AID 720648; P78536;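 active means inhibition above the mean of compounds lying between control limits plus 3 SD, set per campaign, cut at about 8.5% in these data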;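 further: 0% = DMSO-only wells as the low control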
HGIII-sPLA2 inh = Blocks human group III sPLA2 activity; QFRET BODIPY PC-A2 liposome hydrolysis, fluorescence; inhibition, % at 12.2 µM; 370,000 tested, 0.56% active; AID 743126; Q9NZ20;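 active means inhibition above mean plus 3 SD of compounds lying within the high and low control bounds, cut at about 19% in these data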;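 further: 0% = median of test compound wells and 100% = no enzyme DMSO wells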
ADAM10 inh = inhibitors of human ADAM10 | O14672 | recombinant ADAM10, EDANS/DABCYL FRET peptide cleavage, 3 h | inhibition, % at 7 µM | 370,000 tested, 0.62% active | AID 720582;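 active means inhibition above a per-campaign cutoff equal to the mean of compounds falling between control-based bounds plus 3 SD, cut at about 20% in these data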;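 further: 0% = DMSO wells while the 100% control is not disclosed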
PLCg1 inh = PLC-gamma1 (human) inhibition, primary screen. P19174. purified PLC-gamma1, fluorogenic substrate, fluorescence. inhibition, % at 12.2 µM. 370,000 tested, 0.84% active. AID 720700; in the data active means inhibition above about 9.5%
KLK7 zymogen act = proKLK7 (human) activation, primary screen; P49862; 370,000 tested, 0.9% active; purified proKLK7, EDANS-DABCYL substrate fluorescence; 100% is mature enzyme control, 0% vehicle; activation, % at 7 µM;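 active means activation above the mean of all tested compounds plus 3 SD, computed per campaign excluding outliers beyond control limits, cut at about 13% in these data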
PLC-beta3 inh = PLC-beta3 (human) inhibition, primary screen. Purified PLC-beta3, fluorogenic substrate, fluorescence. inhibition, % at 12.2 µM. 370,000 tested, 0.18% active; in the data active means inhibition above about 11%;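 further: 0% = median of compound wells on plate and 100% = full blocker control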
ADAM10 confirm = confirmation of inhibitors of human ADAM10 | shares compounds with ADAM10 inh | ADAM10 QFRET peptide cleavage, EDANS fluorescence | inhibition, % at 6.95 µM | 2,100 tested, 1% active | AID 743208;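 active means inhibition above about 20% chosen separately for each screening run, limit read from the data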;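 further: 0% = DMSO wells and 100% = marimastat wells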
ADAM17 ctr = counter-screen for ADAM10 exosite inhibitors: inhibitors of human ADAM17; 2,100 tested, 0.5% active; AID 743214; shares compounds with ADAM10 inh; ADAM17 QFRET peptide cleavage, EDANS fluorescence; inhibition, % at 6.95 µM;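 active means mean triplicate inhibition above the solvent-only control wells' mean plus 3 SD, cut at about 12% in these data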;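 further: 0% = DMSO wells and 100% = marimastat wells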
* hit, by the source's call. An excerpt weighted towards active compounds, which were near 3.4% of everything screened.

How did CSC1=NNC(c2ccc(C(C)(C)C)cc2)=NN1 do in these assays?
ADAM17 inh: -1; HGIII-sPLA2 inh: -2; ADAM10 inh: 2; PLCg1 inh: 2; KLK7 zymogen act: 0; PLC-beta3 inh: -4

What do the screens show for `CSCCC(NC(=O)c1ccccc1)C(=O)OCC(=O)Nc1ccc(C)c(Cl)c1` (stereo unspecified)?
ADAM17 inh: 4; HGIII-sPLA2 inh: -61; ADAM10 inh: 32*; PLCg1 inh: 2; KLK7 zymogen act: 0; PLC-beta3 inh: 2; ADAM10 confirm: 6; ADAM17 ctr: 1

How did C/C(=N\Nc1nc2ccccc2s1)c1cccs1 do in these assays?
ADAM17 inh: 7; HGIII-sPLA2 inh: -3; ADAM10 inh: 25*; PLCg1 inh: -4; KLK7 zymogen act: 1; PLC-beta3 inh: -9; ADAM10 confirm: 8; ADAM17 ctr: 3

What do the screens show for `CC1CCCC(C)N1C(=C(Cl)Cl)C(=C1SCCS1)[N+](=O)[O-]` (stereo unspecified)?
ADAM17 inh: 8; HGIII-sPLA2 inh: -7; ADAM10 inh: 21*; PLCg1 inh: 5; KLK7 zymogen act: 1; PLC-beta3 inh: -1; ADAM10 confirm: 1; ADAM17 ctr: 1

How did CCCCCCCCCCCCN1CCSCCS1(=O)=O do in these assays?
ADAM17 inh: -1; HGIII-sPLA2 inh: 12; ADAM10 inh: -7; PLCg1 inh: 0; KLK7 zymogen act: 0; PLC-beta3 inh: 3

How did C[C@@H]1CNC(=O)c2c(C(=O)N(C)Cc3ccccc3)ncn21 do in these assays?
ADAM17 inh: -4; HGIII-sPLA2 inh: 15; ADAM10 inh: -6; PLCg1 inh: 0; KLK7 zymogen act: 0; PLC-beta3 inh: -2

Results for O=C(Nc1ccccc1C(F)(F)F)NC1(C(=O)N2CCOCC2)CCCCC1 ?
ADAM17 inh: -1; HGIII-sPLA2 inh: -1; ADAM10 inh: -7; PLCg1 inh: -31; KLK7 zymogen act: 0; PLC-beta3 inh: -50

Results for O=C1NC(c2ccccc2)=NC1(NS(=O)(=O)c1ccc(Cl)cc1)C(F)(F)F (stereo unspecified) ?
ADAM17 inh: 1; HGIII-sPLA2 inh: 6; ADAM10 inh: 3; PLCg1 inh: -7; KLK7 zymogen act: -1; PLC-beta3 inh: -8

How did COCc1cc(C)nc(SCC(=O)Nc2cccc(C)c2C)c1C#N do in these assays?
ADAM17 inh: -4; HGIII-sPLA2 inh: 1; ADAM10 inh: 0; PLCg1 inh: 0; KLK7 zymogen act: 0; PLC-beta3 inh: 1

How did O=C(CSc1nc2ccccc2[nH]1)Nc1ccccc1F do in these assays?
ADAM17 inh: -1; HGIII-sPLA2 inh: 1; ADAM10 inh: 4; PLCg1 inh: 2; KLK7 zymogen act: 0; PLC-beta3 inh: 0

How did CNc1cccc(-c2cccc(O)c2)n1 do in these assays?
ADAM17 inh: -14; HGIII-sPLA2 inh: 2; ADAM10 inh: -58; PLCg1 inh: 2; KLK7 zymogen act: 0; PLC-beta3 inh: 2

How did C/C(=N\NC(=S)NCc1ccccc1)c1cccc(Br)c1 do in these assays?
ADAM17 inh: 4; HGIII-sPLA2 inh: 8; ADAM10 inh: 21*; PLCg1 inh: 1; KLK7 zymogen act: 0; PLC-beta3 inh: -5; ADAM10 confirm: 8; ADAM17 ctr: 4

Results for CN1CCCCC(NC(=O)c2ccccc2)C1=O (stereo unspecified) ?
ADAM17 inh: 1; HGIII-sPLA2 inh: 2; ADAM10 inh: -1; PLCg1 inh: 0; KLK7 zymogen act: 0; PLC-beta3 inh: 1

How did CCOC(=O)Nc1nc(-c2ccccc2)c(C(=O)c2ccc(Cl)cc2)s1 do in these assays?
ADAM17 inh: 7; HGIII-sPLA2 inh: -16; ADAM10 inh: 21*; PLCg1 inh: -5; KLK7 zymogen act: -1; PLC-beta3 inh: -13; ADAM10 confirm: 8; ADAM17 ctr: 3

Results for C=CCN1C[C@@H](COCc2ccccc2)OCCS1(=O)=O ?
ADAM17 inh: -6; HGIII-sPLA2 inh: 6; ADAM10 inh: -8; PLCg1 inh: -1; KLK7 zymogen act: 0; PLC-beta3 inh: 3

How did O=C(NO)c1ccc(C(=O)N(C2CCCCC2)C2CCCCC2)cc1 do in these assays?
ADAM17 inh: 4; HGIII-sPLA2 inh: -34; ADAM10 inh: 30*; PLCg1 inh: 3; KLK7 zymogen act: 1; PLC-beta3 inh: 0; ADAM10 confirm: 22*; ADAM17 ctr: 2

What do the screens show for `Cc1cccc(C(=O)N/N=C/c2ccc(OC3CSC3)cc2)c1`?
ADAM17 inh: -2; HGIII-sPLA2 inh: 16; ADAM10 inh: 1; PLCg1 inh: 0; KLK7 zymogen act: 1; PLC-beta3 inh: -2

Results for O=C(NNC(=O)c1sc2ccccc2c1Cl)Nc1ccc(Cl)cc1 ?
ADAM17 inh: 5; HGIII-sPLA2 inh: -11; ADAM10 inh: 20*; PLCg1 inh: 1; KLK7 zymogen act: 0; PLC-beta3 inh: -3; ADAM10 confirm: 0; ADAM17 ctr: 0

How did C=C(C)COc1ccc(-c2[nH]ncc2Oc2ccc(OC)cc2)c(O)c1 do in these assays?
ADAM17 inh: 7; HGIII-sPLA2 inh: -58; ADAM10 inh: 21*; PLCg1 inh: 1; KLK7 zymogen act: 0; PLC-beta3 inh: 2; ADAM10 confirm: 12; ADAM17 ctr: 4

What do the screens show for `COc1cccc(COC(=O)C2CCN(S(=O)(=O)c3ccc(C)cc3C)CC2)c1OC`?
ADAM17 inh: 4; HGIII-sPLA2 inh: -21; ADAM10 inh: 24*; PLCg1 inh: 4; KLK7 zymogen act: 1; PLC-beta3 inh: -4; ADAM10 confirm: 4; ADAM17 ctr: 2

Results for CC(=O)N(/N=C1\Sc2ccccc2C1=O)c1ccccc1C ?
ADAM17 inh: 2; HGIII-sPLA2 inh: 10; ADAM10 inh: 77*; PLCg1 inh: -6; KLK7 zymogen act: 0; PLC-beta3 inh: -6; ADAM10 confirm: 1; ADAM17 ctr: 1

Results for Cc1ccc(NC(=O)CN2C(=O)CNC2=O)cc1 ?
ADAM17 inh: -5; HGIII-sPLA2 inh: 3; ADAM10 inh: 4; PLCg1 inh: 1; KLK7 zymogen act: 0; PLC-beta3 inh: -8
